HCMV antiviral = blocks human cytomegalovirus replication | HFF cells, HCMV-luciferase reporter, 72 h; hits give low values | activity change, negative = inhibition, % at 57.5 µM | 410,000 compounds, 4.5% hits; in the data active = activity change below about -60%; inconclusive = no clear call, values can overlap the other calls; inactive = above about -39%; also: % is scaled to controls: 0 for no effect and ±100 for the full control effect
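Luciferase read-out from HCMV-luciferase-infected HFFs (MOI 1 PFU/cell) 72 h post infection at 37C; compounds added after 16 h cell attachment; activity normalized between buffer-only basal and Salinomycin (10uM) inhibitor controls.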
Pf growth 96h = inhibits malaria parasite growth, 96 h. P. falciparum luciferase reporter growth, 96 h. Potency, µM (doses to about 28.7 µM), inactives show at the top dose activity change, negative = inhibition, actives largely listed as inhibitors. 320,000 compounds, 6.9% hits; also: potency is read from the fitted curve at half-maximal effect; % is scaled to controls: 0 for no effect and ±100 for the full control effect
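Luminescence readout: decreased luciferase signal marks inhibited growth of reporter-expressing P. falciparum in infected red cells (2% hematocrit, 0.05% parasitemia final), exposed to compound two generations (96 h, 37 C, 5% CO2).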
Pf growth 48h = P. falciparum growth inhibition at 48 hours (one generation); Potency, µM (highest dose often 28.7 µM), without a hit: at the top dose activity change, negative = inhibition, usual class: inhibitors; P. falciparum luciferase growth in erythrocytes, 48 h; 310,000 compounds, 5.9% hits; AID 504832; also: potency is read from the fitted curve at half-maximal effect; % is scaled to controls: 0 for no effect and ±100 for the full control effect
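Erythrocytes infected with P. falciparum carrying an integrated firefly luciferase reporter (2% hematocrit, 0.1% parasitemia final) were exposed to compounds in RPMI 1640 with 0.5% Albumax at 37 C, 5% CO2. Growth inhibition was scored as reduced luminescence.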
Cycloheximide cs = counter-screen for Shiga toxin inhibitors: cycloheximide protein synthesis inhibition. cell reporter, cycloheximide protein synthesis inhibition counterscreen. max response, %. 300,000 compounds, 12% hits; in the data active = max response mostly above about 13%, no sharp cut-off; inactive = mostly below about 14%; also: read at 38.3 µM for the half of the compounds with a filed dose; 0% is about no effect
HCV inh = HCV inhibition; Huh7.5.1 HCVcc-Cre infection, luciferase reporter, 44 h; Potency, µM (series often up to 41.8 µM), inactives show at the highest dose activity change, negative = inhibition, most hits filed as inhibitors; 340,000 compounds, 3.4% hits; AID 651820; also: potency is read from the fitted curve at half-maximal effect; % is scaled to controls: 0 for no effect and ±100 for the full control effect
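Antiviral activity was scored by luciferase reporter output from cells infected with HCVcc-Cre (~0.5 moi) in presence of compound, 44 h infection period, cells seeded 1,000/well 4 h prior.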
Shiga toxin inh = blocks Shiga toxin action in Vero cells. inhibition, % at 38.7 µM. Vero cells, Shiga toxin protein synthesis inhibition reporter. 290,000 compounds, 9.2% hits; in the data active = inhibition mostly above about 28%, no sharp cut-off; inactive = mostly below about 43%; also: 0% is about no effect
* marks the source's active call; other numbers are inactive results; i = inactive; ? = inconclusive; . = not tested or not shown; ! = not confirmed by another sample; [ ] = dose if it differs, or a comment. Shown are actives, neighbours in structure and some others; about 21% of the full set was active somewhere. Unless noted, calls follow the shape of the dose curve; as a rule, active = well fitted inhibition curve with a large enough effect; inconclusive = small, poorly fitted or top-dose-only effect, or another doubt; inactive = no such curve, though single readings can be large or run the other way.

SMILES	HCMV antiviral	Pf growth 96h	Pf growth 48h	Cycloheximide cs	HCV inh	Shiga toxin inh
COc1ccc(N2CCN(c3nc4c(c(=O)[nH]c(=O)n4C)n3Cc3cccc(C)c3)CC2)cc1	?	48%	10µM*	-1	?	10
CCC(=O)N1CCc2cc(S(=O)(=O)NC(C(=O)NCCc3ccccc3)C(C)C)ccc21 (stereo not given)	15	.	.	.	.	.
CCOc1ccc(-n2c(SCC(=O)Nc3ccc(Br)cc3)nc3n[nH]c(C)c3c2=N)cc1	0	?	-17%	-1	?	-12
CCOC(=O)c1nc(C)sc1-c1ccnn1S(=O)(=O)c1ccc(Cl)cc1Cl	25	4%	8%	29*	5%	36
Cc1ccc(N=Cc2c(O)[nH]c3ccccc23)c([N+](=O)[O-])c1	-14	0%	i	22*	1%	64*
CCn1nc(C)c(/C=N/NC(=O)c2ccc3c(c2)c(C)c(C)n3Cc2ccccc2)c1C	-35	12µM*	.	8	10µM*	-11
CCS(=O)c1ccccc1C(=O)OCC(=O)Nc1cccc(S(=O)(=O)N2CCCCC2)c1 (stereo not given)	-8	?	-25%	.	10µM*	.
COC(=O)c1cccc(Nc2nc(-c3ccncc3)nc3ccccc23)c1	26	?	1.9µM*	-2	?	-7
COc1ccccc1N1C(=O)NC(=O)/C(=C\c2cnn(-c3ccccc3)c2)C1=O	7	-22%	17%[5.75 µM]	13	-1%	48*
CCOC(=O)C1CCCN(C(=O)c2nn(-c3ccc(C)cc3)c(=O)c3c2c2ccccc2n3C)C1 (stereo not given)	3	.	.	.	.	.
O=C(N/N=C/c1ccccc1OC(F)F)NC1CCCCC1	-30	?	?	2	-14%	11
Cn1c2ccccc2c2n[nH]c(=O)nc21	?	?	8%	-2	3%	1
COc1ccc(/C=N/N2C(C)CCCC2C)cc1OC (stereo not given)	10	19%	33%	6	23%	19
O=C(Nc1nc2ccccc2s1)c1ccccc1[N+](=O)[O-]	86	?	66%	46*	-14%	60*
O=C(c1ccccc1)c1ccc(OCC(O)CN2CCOCC2)cc1 (stereo not given)	28	.	.	.	-4%	.
CCOC(=O)c1ccc(NC(=O)CSc2ccc(-c3cccnc3)nn2)cc1	1	-21%	-21%	16*	?	54
Cc1ccc(Cl)cc1N1CCN(C(=O)c2cccn2-c2nnc(N3CCCCC3)s2)CC1	0	.	.	.	.	.
Cc1ccc(-c2cc(C(=O)N3CCN(C(=O)c4ccco4)CC3)[nH]n2)cc1C	-25	62%	-15%	8	7%	20
CC(C)CCNC(=O)C(c1ccco1)N(CC1CCCO1)C(=O)Cn1nnc2ccccc21 (stereo not given)	-2	-18%	-25%	-4	-2%	-3
CCS(=O)(=O)c1ccc(O)c(NC(=O)/C=C/c2ccccc2)c1	76	21%	37%	28*	-8%	73*
CN(Cc1ccccc1)C(=O)COc1cc(Cl)ccc1Cl	.	-27%	?	7	2%	17
O=C(NC1CCCC1)c1cc(S(=O)(=O)N2CCOCC2)c(Cl)cc1Cl	-20	4.7µM*	-30%	6	-21%	-11
O=C(CCc1ccccc1)N/N=C/c1cccc([N+](=O)[O-])c1	87	?	-21%	10	1%	22
CCC1(c2ccccc2)CN(C)C1=O (stereo not given)	-79*	.	.	.	.	.
CCc1nnc2c3ccccc3nc(N3CCN(c4cc(C)ccc4C)CC3)n12	8	.	.	.	.	.
SMILES	HCMV antiviral	Pf growth 96h	Pf growth 48h	Cycloheximide cs	HCV inh	Shiga toxin inh
Cc1nc2c(c(C)nn2-c2ccccc2)c(C)c1CCC(=O)Nc1ccc(F)cc1	-30	.	.	.	.	.
Cc1ccc(NC(=O)CC2CCCC2)c(Br)c1	33	111%	88%	42*	-14%	93*
COc1ccc(CNC(=O)Cc2coc3ccc(C)cc23)cc1	13	.	.	.	.	.
N=c1c(C(=O)NCc2ccco2)cc2c(=O)n3ccccc3nc2n1Cc1ccc(Cl)cc1	19	2.3µM*	10µM*	17	5µM*	29
O=C(COC(=O)/C=C/c1cccc(F)c1)NC(=O)NC1CCCC1	-9	.	.	.	10%	.
Cc1ccc(NC(=O)CSc2nnc([C@@H](N)Cc3c[nH]c4ccccc34)o2)c(C)c1	2	9.3µM*	?	-7	-3%	56
Cc1ccc(CSc2nc3cccnc3n2Cc2ccc(C(=O)NCc3ccco3)cc2)cc1	68	.	.	.	.	.
CC(C)C1N=C(c2ccc3c(c2)OCO3)CC(c2ccccc2O)N1 (stereo not given)	86	.	?	39*	?	79*
Cc1ccc(-c2cc(C(=O)Nc3ccncc3)c3ccccc3n2)cc1	7	1.5µM*	1.7µM*	.	6%	.
C=CCNC(=O)c1cc(-c2ccc(Br)cc2)on1	104	40%	164%	24*	5%	89*
COc1ccc(NC(=O)Nc2ccccc2F)c(C)c1	-8	7%	53%	19*	-10%	52
CCc1nc(N(CC)CC)c2oc3ccccc3c2n1	-28	2%	?	3	?	16
COc1ccccc1C(=O)COC(=O)COc1cccc2c1OC(C)(C)C2	-2	?	116%	52*	.	85*
COc1ccc(C(CNC(=O)c2oc3ccc(Cl)cc3c2C)N2CCCCC2)cc1 (stereo not given)	-21	?	?	0	-1%	17
O=C(NCCCc1ccccc1)c1ccc([N+](=O)[O-])cc1Cl	74	173%	128%	29*	7%	29*
CCCCc1c(C)c2ccc(OCC(C)=O)cc2oc1=O	42	15%	47%	30*	-23%	100*
Clc1ccc(Nc2ccccc2)nn1	0	0%	18%	3	4%	-8
CCCn1c(=NC(=O)CS(=O)(=O)c2ccccc2)sc2cc(S(C)(=O)=O)ccc21	?	?	?	.	9%	.
CCOc1ccc(-n2c(-c3ccccc3)c(C)n3c4c(=O)n(C)c(=O)n(C)c4nc23)cc1	-28	.	.	.	.	.

Source: PubChem (National Center for Advancing Translational Sciences (NCATS))
